From PubChem BioAssay AID1159580 (chemical genetic matrix, 2015)
Hit rate of the full screen: of about 5,500 compounds, about 2,000 (36%) were called active. Not shown: some 18% with an inconclusive outcome. Cut-off read from the data, not from the text of the source: active = normalized growth mostly below about 0.91 (no sharp cut-off); inconclusive = no clear call, values can overlap the other calls; inactive = mostly above about 0.92. The list shows a part of the results.

Assay: chemical genetic growth profiling, strain panel (AID 1159580);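 note: tested at 20 µM; growth read once vehicle control cultures reached saturation at 30 °C; 1 = growth at the plate median or of vehicle wells; lower values mean less growth of the strain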
Settings: growth OD

Measured: normalized growth

CC(=O)C1=C(O)C2C3c4c[nH]c5cccc(c45)CC3C(C)(C)N2C1=O (stereo unspecified)
inactive: S. cerevisiae deletion strains, locus YAL013W, strain DEP1, active compounds read low 0.994 | S. cerevisiae deletion strains, locus YBR021W, strain FUR4, active compounds read low 0.983 | S. cerevisiae deletion strains, locus YBR229C, strain ROT2, active compounds read low 0.997 | S. cerevisiae deletion strains, locus YCL029C, strain bik1, active compounds read low 1 | S. cerevisiae deletion strains, locus YDL035C, strain GPR1, active compounds read low 1.01 | S. cerevisiae deletion strains, locus YDL074C, strain BRE1, active compounds read low 1.01 | S. cerevisiae deletion strains, locus YDL101C, strain DUN1, active compounds read low 1.01 | S. cerevisiae deletion strains, locus YDL134C, strain PPH21, active compounds read low 1 | S. cerevisiae deletion strains, locus YDL185W, strain tfp1, active compounds read low 0.995 | S. cerevisiae deletion strains, locus YDL192W, strain arf1, active compounds read low 1 | S. cerevisiae deletion strains, locus YDR101C, strain arx1, active compounds read low 0.995 | S. cerevisiae deletion strains, locus YDR150W, strain NUM1, active compounds read low 1.01 | S. cerevisiae deletion strains, locus YDR162C, strain NBP2, active compounds read low 0.993 | S. cerevisiae deletion strains, locus YDR318W, strain mcm21, active compounds read low 1.01 | S. cerevisiae deletion strains, locus YDR388W, active compounds read low 1 | S. cerevisiae deletion strains, locus YDR502C, strain sam2, active compounds read low 1.01 | S. cerevisiae deletion strains, locus YEL061C, strain CIN8, active compounds read low 0.989 | S. cerevisiae deletion strains, locus YER110C, active compounds read low 1.01 | S. cerevisiae deletion strains, locus YER155C, strain BEM2, active compounds read low 1 | S. cerevisiae deletion strains, locus YER167W, strain BCK2, active compounds read low 1.01 | S. cerevisiae deletion strains, locus YGL078C, strain dbp3, active compounds read low 1 | S. cerevisiae deletion strains, locus YGL086W, strain mad1, active compounds read low 1.01 | S. cerevisiae deletion strains, locus YGL248W, strain PDE1, active compounds read low 0.997 | S. cerevisiae deletion strains, locus YGR078C, strain PAC10, active compounds read low 0.975 | S. cerevisiae deletion strains, locus YGR135W, strain pre9, active compounds read low 0.993 | S. cerevisiae deletion strains, locus YGR229C, strain SMI1, active compounds read low 0.971 | S. cerevisiae deletion strains, locus YGR252W, strain gcn5, active compounds read low 1.04 | S. cerevisiae deletion strains, locus YHR030C, strain SLT2, active compounds read low 1.01 | S. cerevisiae deletion strains, locus YHR079C, strain IRE1 (second series), active compounds read low 1.02 | S. cerevisiae deletion strains, locus YHR094C, strain hxt1, active compounds read low 1 | S. cerevisiae deletion strains, locus YHR129C, strain ARP1, active compounds read low 1 | S. cerevisiae deletion strains, locus YHR200W, strain rpn10, active compounds read low 1.01 | S. cerevisiae deletion strains, locus YIL066C, strain RNR3, active compounds read low 1.04 | S. cerevisiae deletion strains, locus YIL073C, strain SPO22, active compounds read low 1.07 | S. cerevisiae deletion strains, locus YIL125W, strain kgd1, active compounds read low 1 | S. cerevisiae deletion strains, locus YIR030C, strain dcg1, active compounds read low 1 | S. cerevisiae deletion strains, locus YJL095W, strain BCK1, active compounds read low 1 | S. cerevisiae deletion strains, locus YJL134W, strain LCB3, active compounds read low 1.01 | S. cerevisiae deletion strains, locus YJL168C, strain set2, active compounds read low 1.01 | S. cerevisiae deletion strains, locus YJL187C, strain SWE1 (second series), active compounds read low 1.01 | S. cerevisiae deletion strains, locus YJR043C, strain POL32, active compounds read low 1.01 | S. cerevisiae deletion strains, locus YJR075W, strain HOC1, active compounds read low 1 | S. cerevisiae deletion strains, locus YKL009W, strain mrt4, active compounds read low 1.03 | S. cerevisiae deletion strains, locus YKL068W, active compounds read low 1 | S. cerevisiae deletion strains, locus YKL085W, strain MDH1 (second series), active compounds read low 0.994 | S. cerevisiae deletion strains, locus YKL085W, strain MDH1, active compounds read low 0.994 | S. cerevisiae deletion strains, locus YKL190W, strain CNB1, active compounds read low 0.99 | S. cerevisiae deletion strains, locus YKR001C, strain vps1, active compounds read low 1 | S. cerevisiae deletion strains, locus YLR039C, strain RIC1, active compounds read low 0.979 | S. cerevisiae deletion strains, locus YLR058C, strain SHM2, active compounds read low 1 | S. cerevisiae deletion strains, locus YLR102C, strain apc9, active compounds read low 1.01 | S. cerevisiae deletion strains, locus YLR262C, strain YPT6, active compounds read low 0.97 | S. cerevisiae deletion strains, locus YLR268W, strain sec22, active compounds read low 0.995 | S. cerevisiae deletion strains, locus YLR330W, strain CHS5, active compounds read low 0.992 | S. cerevisiae deletion strains, locus YLR342W, strain FKS1 (second series), active compounds read low 1.02 | S. cerevisiae deletion strains, locus YLR371W, strain rom2, active compounds read low 1.01 | S. cerevisiae deletion strains, locus YLR418C, strain cdc73, active compounds read low 0.99 | S. cerevisiae deletion strains, locus YML016C, strain PPZ1, active compounds read low 1 | S. cerevisiae deletion strains, locus YML032C, strain rad52, active compounds read low 1.01 | S. cerevisiae deletion strains, locus YML124C, strain tub3, active compounds read low 1 | S. cerevisiae deletion strains, locus YMR078C, strain ctf18, active compounds read low 1 | S. cerevisiae deletion strains, locus YMR223W, strain ubp8, active compounds read low 1.03 | S. cerevisiae deletion strains, locus YMR263W, strain SAP30, active compounds read low 1.01 | S. cerevisiae deletion strains, locus YMR307W, strain GAS1, active compounds read low 1.08 | S. cerevisiae deletion strains, locus YNL067W, strain RPL9B, active compounds read low 1 | S. cerevisiae deletion strains, locus YNL128W, strain TEP1, active compounds read low 0.998 | S. cerevisiae deletion strains, locus YNL153C, strain GIM3, active compounds read low 0.999 | S. cerevisiae deletion strains, locus YNL233W, strain BNI4, active compounds read low 1.01 | S. cerevisiae deletion strains, locus YNL250W, strain rad50, active compounds read low 1.01 | S. cerevisiae deletion strains, locus YNL271C, strain bni1, active compounds read low 1.01 | S. cerevisiae deletion strains, locus YNL298W, strain CLA4, active compounds read low 0.998 | S. cerevisiae deletion strains, locus YNL307C, strain MCK1, active compounds read low 1.02 | S. cerevisiae deletion strains, locus YNL322C, strain KRE1, active compounds read low 1 | S. cerevisiae deletion strains, locus YNR052C, strain pop2, active compounds read low 1.01 | S. cerevisiae deletion strains, locus YOL006C, strain TOP1, active compounds read low 1.06 | S. cerevisiae deletion strains, locus YOL012C, strain htz1 0.841 | S. cerevisiae deletion strains, locus YOL147C, strain pex11, active compounds read low 1.01 | S. cerevisiae deletion strains, locus YOR061W, strain CKA2, active compounds read low 1 | S. cerevisiae deletion strains, locus YOR069W, strain VPS5, active compounds read low 0.993 | S. cerevisiae deletion strains, locus YOR136W, strain idh2, active compounds read low 1.01 | S. cerevisiae deletion strains, locus YOR144C, strain elg1, active compounds read low 1 | S. cerevisiae deletion strains, locus YOR184W, strain ser1, active compounds read low 1.03 | S. cerevisiae deletion strains, locus YOR316C, strain cot1, active compounds read low 1 | S. cerevisiae deletion strains, locus YPL055C, strain LGE1, active compounds read low 0.976 | S. cerevisiae deletion strains, locus YPL241C, strain CIN2, active compounds read low 1.05 | S. cerevisiae deletion strains, locus YPR119W, strain clb2, active compounds read low 1 | S. cerevisiae deletion strains, locus YPR141C, strain kar3, active compounds read low 1 | S. cerevisiae deletion strains, locus YPR163C, strain tif3, active compounds read low 1 | S. cerevisiae deletion strains, locus YPR167C, strain met16, active compounds read low 1.01 | S. cerevisiae deletion strains, strain wtn01, active compounds read low 0.995 | S. cerevisiae strains, strain wild type, active compounds read low 0.971
